“And” between values parts separate entries of the source, which are not always exact repeats. Equal values may be shown once. This is part of a sample that, as a whole, favours compounds with a hit. Of some 83,000 tested, about 20% had one in any assay.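 Each cell line was grown in a 96-well plate and treated with one concentration of compound for 48 hours. Values below 10 were considered active.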 Unmarked numbers belong to inactive results. The source made the active and inactive calls.

The first assay relates to SW-620 colon. As to the kind of experiment: NCI-60 one-dose screen, 48 h (100 = growth as untreated, 0 = no growth, -100 = all killed). As to conditions: 10 µM. As for the experimental part: Growth inhibition of the SW-620 human tumor cell line is measured as a screen for anti-cancer activity. Cells are grown in 96 well plates and exposed to the test compound for 48 hours. Compounds are tested at a single concentration, which is 10^-5 M for most compounds. The reported endpoint is percent growth (GI% or GIPRCNT), where numbers from 0 - 100% represent growth inhibition, and numbers from -100% - 0 represent cell death. For example, a value of 40 represents 60% growth inhibition. A value of 0 means no net growth occurred over the course of the experiment. A value of -40 indicates 40% of cells at the beginning of the experiment died by the end of the experiment. A value of -100 means all cells are dead at the end of the experiment.
NCI-60 Human Tumor Cell Lines Screen was performed using the standard one-dose NCI protocol, which is described in more detail at https://dtp.cancer.gov/discovery_development/nci-60/default.htm.
Compounds with GIPRCNT values below 10 were considered active. Activity score was based on GIPRCNT using the following formula: […]
Score is 0 for GIPRCNT values of 100 or above, 50 for GIPRCNT values of 0, and 100 for GIPRCNT values of -100.
As to `CN(C)C(=O)c1ccc(SC(=S)NCc2ccccc2)cc1`, the growth is 98.9%.
Still for that read-out and setting: next, `O=C(Nc1c(Cl)cccc1Cl)Oc1cccc2cccnc12`: 26.8%.

Still in this assay, the particulars now being: 10 µM unless noted.
As to `COc1ccccc1OC(=O)Oc1ccccc1OC`, the growth is 94.6% and 92.8%.
The same measure, in the same setting: as for `NC(=S)N/N=C\c1nccc2c(C(F)(F)C(F)(F)C(F)(F)F)cccc12`, the figure is 28.6%; as for `Cn1c2c(c3ccccc31)CCN1C[C@@H]3CCCC[C@H]3C[C@@H]21`, 13.5%; as for `Nc1nc(N)c2nc(CNc3ccc(C(=O)NC(CCC(=O)O)C(=O)O)cc3)cnc2n1` (stereo not given), 27.6% and 55.3%.
On the same count and under the same terms, as for `CCOc1ccc(-c2nc3ccc(-c4nc5ccc(N6CCN(C)CC6)cc5[nH]4)cc3[nH]2)cc1`, the figure is -85.5% (active); as for `Cc1ccc2nc(C[n+]3ccc4ccccc4c3)ccc2c1`, 80.2%.
On the same count and under the same terms, as for `Nc1nc(N)c2c(ccc3c2ccn3Cc2cccc([N+](=O)[O-])c2)n1`, the figure is -91.8% (active); as for `COC(=O)c1nc(=S)[nH]c(C(=O)OC)c1C(=O)c1ccccn1`, 43.3%.
For `O=C1C2=C(Nc3cc([N+](=O)[O-])ccc3N2)OC1c1c2ccccc2cc2ccccc12` (stereo not given), the growth was 21.8%.
The same measure, in the same setting: as for `CNc1ccc2c(c1)c1ccccc1n2C`, the figure is 111%.
Same read-out and setting: next, `CC1(C)CC([P+](c2ccccc2)(c2ccccc2)c2ccccc2)=NN1`: 47.6%; `S=C(N/N=C/c1ccccn1)Nc1ccccn1`: 32.8%; `OC(CNc1ccnc2cc(Cl)ccc12)CNc1ccnc2cc(Cl)ccc12`: -31.2% (active).
Still for that read-out and setting: next, `NC(=O)/C=C/C(=O)c1c(Cl)cccc1Cl`: -71% (active).
`CCCCCCCCCCCCCCCCOP(=O)([O-])OCC[N+](C)(C)C`: the growth was 50.9%.
On to `N#CSCc1c(Cl)cccc1Cl`, for which the growth was 34.7%.
On the same count and under the same terms, next, `Nc1ncnc2c1ncn2C1OC(CO)C(O)C1O` (stereo not given): 112% and 85.1% and 106%; `CN(C)CCOc1ccc2c(c1)C(=O)/C(=C\c1ncc([N+](=O)[O-])n1C)C2`: -31.6% (active); `CN(C)c1ccc(C(=C2C=CC(=[N+](C)C)C=C2)c2ccc(N(C)C)cc2)cc1` (tested in a mixture with another compound): -72.3% (active).
The same measure, in the same setting: next, `C/C=C1\SC(=S)NC1=O`: 112%.
As for `O=C1C=CC(=O)N1C1c2ccccc2-c2ccccc21`, the growth is 14.7%.
On the same count and under the same terms, next, `Cc1ccc2nc(-[n+]3cc4ccccc4cc3C)ccc2c1`: 55.8%; `O=C(Nc1ccccc1)Oc1c(Cl)c(Cl)c(Cl)c(Cl)c1Cl`: 101% and 102%.
For `CCC(c1cccc(O)c1)C(CC)c1cccc(O)c1` (stereo not given), the growth is 42%.
Still for that read-out and setting: as for `Cc1ccc2c(ccc3c[n+]4c5ccccc5ccc4n32)c1`, the figure is 7.65% (active); as for `O=C(Oc1cccc2cccnc12)c1ccccc1`, 49.7% and 104%.
Still for that read-out and setting: as for `O=[N+]([O-])c1ccc(N=Nc2ccc(O)cc2O)cc1`, the figure is 47.8%.
On the same count and under the same terms, as for `C=C(Cl)C(=NC(C)(C)C)Nc1ccccc1C`, the figure is 72.5%; as for `CCN(CC)CC(C)(C)C(=O)/C=C/c1ccc(Cl)c(Cl)c1`, -39.5% (active); as for `CC(=Nc1ccc(N(C)C)cc1)c1ccccc1`, 42.6%.
In the case of `COc1ccccc1/C=C\C(=O)c1ccccc1`, the growth was 2.63% (active).
On the same count and under the same terms, next, `N#CSCc1ccc(CSC#N)c(Cl)c1`: 25.4%; `O[C@H]1[C@H]2c3cc4c(cc3CN3CCC(=C[C@@H]1O)[C@H]23)OCO4`: 30.4%; `C[n+]1c(/C=C/c2ccc([N+](=O)[O-])cc2)ccc2ccccc21`: 97.6%.
The same measure, in the same setting: as for `CC1OC2CC(=O)OC2C2=C1C(=O)c1c(O)cccc1C2=O` (stereo not given), the figure is -76.4% (active); as for `Cc1ccnc2c1ccc1c(C)ccnc12`, 30.2%.

Still in this assay, the particulars now being: 100 µM.
For `CN(C)C(=O)c1ccc(SC(=S)NCc2ccccc2)cc1`, the growth was -35.8% (active).
As for `O=C(Nc1c(Cl)cccc1Cl)Oc1cccc2cccnc12`, the growth was 23.5%.

Values taken from PubChem BioAssay (NCI).
